# Data published in PubChem BioAssay (NCATS).
# Records with an inconclusive call do not appear. A call without a number means that no potency is given here. The source made the active and inactive calls. The call rests on the fitted dose curve; in most records, active means well fitted cell-killing curve with a large enough effect; inconclusive means small, poorly fitted or top-dose-only effect, or effect the other way; inactive means no such curve, though single readings can be large or run the other way.
# Assay: Quantitative High-Throughput drug screen in 47 multiple myeloma cell lines against the NCATS MIPE library collection: H1112_PLB cell viability assay (AID 1918967; further: nearly all actives have a fitted effect of over 30% in size)
# Settings: H1112 myeloma cells viability, ATP luminescence, 48 h; series mostly up to 45.8 µM
# Procedure, shortened: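 Primary qHTS used for cherry-picking: cells at 500/well, library compounds for 48 h (37C, 5% CO2), luminescent ATP assay.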
# Potency means the concentration at half of the fitted maximal effect.
row,Compound,Potency
1,C[C@@H]1C(=O)O[C@H]2CC34[C@H]5C[C@@H](C(C)(C)C)C36[C@H](OC(=O)[C@@H]6O)O[C@@]4(C(=O)O5)[C@]21O (stereo partly drawn),inactive
2,CC(C)n1cnc2c(NCCc3ccc(O)cc3)nc(-c3csc4ccccc34)nc21,13.2 µM (active)
3,CC(=O)O[C@H]1C[C@@H]2CC[C@H]3[C@H]4C[C@H]([N+]5(C)CCCCC5)[C@@H](OC(C)=O)[C@@]4(C)CC[C@@H]3[C@@]2(C)C[C@H]1[N+]1(C)CCCCC1,inactive
4,COc1cc(C(C)C)c(Oc2cnc(NC(CO)CO)nc2N)cc1I,inactive
5,CCN(CC)CCCCNc1ncc2c(n1)N(C)C(=O)N(c1c(Cl)c(OC)cc(OC)c1Cl)C2,16.6 µM (active)
6,Cc1cc(-c2nnc3n2CCCCC3)c(C)n1-c1ccccc1,inactive
7,O=S(=O)(O)CCSSCCS(=O)(=O)O,inactive
8,COc1cc(CCc2cc(NC(=O)c3ccc(N4C[C@@H](C)N[C@@H](C)C4)cc3)n[nH]2)cc(OC)c1,11.8 µM (active)
9,NC(=O)c1ncn([C@@H]2O[C@H](CO)[C@@H](O)[C@@H]2O)c1O,inactive
10,CC(O)(C#Cc1ccc2c(c1)N(c1nc(N)ncc1Cl)CC2)c1nccs1 (stereo not drawn),1.18 µM (active)
11,c1coc(CNc2ncnc3nc[nH]c23)c1,inactive
12,O=C(CN1C(=O)C2(CCCC2)NC[C@H]1c1cc(F)cc(F)c1)Nc1ccc2c(c1)C[C@@]1(C2)C(=O)Nc2ncccc21,inactive
13,CC(=O)N1CCN(c2ccc(OCc3nn(C)c(C)c3-c3cccc4c(CCCOc5cccc6ccccc56)c(C(=O)O)n(Cc5cccnc5)c34)cc2)CC1,0.132 µM (active)
